# Out of some 85,000 compounds screened, about 440 (0.52%) showed an effect of 50% or more. The full list was thinned out, with strong results kept by preference.
# Assay: In vitro enzyme assay to detect hydrolysis of chlorophenol red-beta-D-[…] directly proportional to the number of Toxoplasma stably expressing beta-galactosidase
# Type: functional, organism-based, Toxoplasma gondii
# Set-up: scale not given: in the data most compounds retested in dose-response had high values
SMILES,Percent Effect (50 µM) [%],Percent Effect (10 µM) [%]
COc1c(C(=O)NCC(C)C)nnn1Cc1ccccc1,–,74.28
CCOC(=O)NCc1nn(CCN2CCCC2)c(=O)c2ccccc12,–,7.365
CC(NC(=O)NCCN1CCCCCC1=O)c1nncn1C (stereo not drawn),–,3.231
COc1ccc(F)c(CN(CCCn2ccnc2)Cc2ccc(C)s2)c1.O=C(O)CC(O)(CC(=O)O)C(=O)O,–,53.53
c1cncc(C2=NOC3(CCN(Cc4c[nH]c5ccccc45)CC3)C2)c1,–,26.44
CC(c1nc(C2CC2)no1)N1CCN(CC(=O)N2CCOCC2)CC1 (stereo not drawn),–,3.194
CC(C)(C)c1cn2c(n1)C(CNCc1cnn3ccccc13)CCC2 (stereo not drawn),–,84.08
CCn1ccnc1C(C)N (stereo not drawn),1.366,–
COc1ccccc1CC#N,14.35,–
CCN1C[C@H]2CCN(C(=O)NC)CC[C@H]2S1(=O)=O,–,59.16
CS(=O)(=O)Nc1ccccc1CNC(=O)c1ccoc1,97.49,–
CCCNC(=O)CCn1nc(C)cc1C,59.42,–
Cc1c[nH]nc1C1CCN(C(=O)C2CCC2)CC1,–,14.73
CCN(CC)S(=O)(=O)c1cc2c3c(c1)c(C)cc(=O)n3CC2,–,-2.001
CCC(=O)c1cccc(OC)n1,98.31,–
OC(CNC1CCOCC1)c1cccc(OCc2ccccc2)c1 (stereo not drawn),–,6.488
NC(=O)CN1CCCN(C(=O)c2sccc2Br)CC1,2.336,–
Cc1ccc2[nH]c(CN3CCC(O)C3)cc(=O)c2c1 (stereo not drawn),-10.62,–
Cc1nc(C)c(C(=O)NCc2ncoc2C)s1,-1.836,–
CCNc1ncc2c(n1)CN(c1ccc(CC)cc1)C2=O,–,62.15
Cc1cc(NC(=O)NCc2cccnc2OC2CCCC2)n(C)n1,–,-3.087
CCC(C)C(=O)Nc1ccc(C(=O)N2CCCC2)cc1 (stereo not drawn),-4.343,–
CCN(CC)S(=O)(=O)N1CCNCC1,-3.294,–

SMILES,Percent Effect (50 µM) [%],Percent Effect (10 µM) [%]
Cc1nn(C)c(=O)c2nn(-c3ccc(F)cc3)c(C)c12,–,-17.45
CN(CCC#N)C(CCO)c1ccccc1 (stereo not drawn),25.8,–
Cc1cc(C(=O)Nc2cnn(CC(F)(F)F)c2)nc(N(C)C)n1,–,54.34
Cc1ccc(OCCNC(=O)CN2CSCC2=O)cc1,-3.002,–
COc1ccc2cc(C(=O)N(C)C)c(C)nc2c1,-8.962,–
Cc1cc(C(=O)NCCc2noc(C3CC3)n2)nn1C,97.7,–
CC(C)c1nsc(NCC2=COCCO2)n1,-1.035,–
CC(CSc1n[nH]c(-c2ccccn2)n1)CS(C)(=O)=O (stereo not drawn),14.41,–
CC(C)(C(=O)N1CCC(N)CC1)c1cccc(F)c1,80.98,–
CN1CCc2nc(NC(=O)c3cncc(Br)c3)sc2C1,-4.285,–
O=C(c1cnn(-c2ccccc2)c1)N1CCCCC1,-4.798,–
CC(=O)Nc1ncc(S(=O)(=O)Nc2ccccc2)s1,–,62.69
COc1cc(Br)cnc1C#N,-14.47,–
Cc1cc(CN(C)C(=O)c2cnn(C)c2C)no1,-0.6579,–
O=C(NC1CN(c2ccc(C(F)(F)F)cn2)C1)C1CC1,-14.77,–
Cn1nc(C(=O)NC2CCCC2)cc1NC(=O)C1CC1,–,-6.404
CCCn1nc2c(cc1=O)CN(c1ncnc3sccc13)CC2,–,8.636
O=S(=O)(NC1CCCC1)C1CCOCC1,42.45,–
OCCNc1nc2ccccc2s1,92.76,–
NC(=O)NCC1CCCN1 (stereo not drawn),26.88,–
Cc1cc(C)n(C2CN(CC(=O)N(C)Cc3ccc(C)o3)C2)n1,–,1.659
O=C(CNc1ccc(Br)cc1)NCc1ncc[nH]1,5.475,–
CC(=O)Nc1ncc(S(=O)(=O)Nc2ccc(C)cc2)s1,–,70.91

SMILES,Percent Effect (50 µM) [%],Percent Effect (10 µM) [%]
CN1CCc2[nH]nc(C(=O)N3CCC4(CCCO4)CC3)c2C1,–,1.903
CNc1nnc(SCc2ncc(C)o2)s1,-1.305,–
NCc1ccc(-n2cc(Cl)cn2)cc1,-34.41,–
Nc1nc(N)nc(CN2CCCC2c2cccs2)n1 (stereo not drawn),61.8,–
NC(c1ccccc1)C1(CO)CCC1 (stereo not drawn),8.034,–
c1cc(SCCOCC2CCCO2)ccn1 (stereo not drawn),73.14,–
CCOc1ccc2ccccc2c1CNCC1CCS(=O)(=O)C1.Cl (stereo not drawn),–,-7.781
CC1CCCN(CCCN)C1 (stereo not drawn),8.539,–
N#Cc1cc(F)c(S(=O)(=O)NCCN)c(F)c1,-7.913,–
CC[C@H](N)C(=O)N(C)CCOc1cccc(Cl)c1,33.07,–
CCn1c(SCC(N)=O)nnc1-c1cccnc1,-5.033,–
O=C(Cn1cc(Cl)cn1)N1CCCC(c2ccn[nH]2)C1 (stereo not drawn),–,-16.77
CC(c1cccnc1)N(C)C(=O)c1ccccc1C#N (stereo not drawn),-2.098,–
O=C(NCc1cccnc1)c1cn2cccnc2n1,-2.314,–
CCN1C[C@H]2CCN(C(=O)NC3CCCC3)CC[C@H]2S1(=O)=O,–,-4.304
CSCc1ccc(C(=O)N2CC(CC(N)=O)C2)cc1,-6.52,–
CC(C)(C(=O)N1CC[C@@H](O)C1)c1ccccc1,-3.951,–
CCn1nc(CC(C)C)cc1C(=O)N1CCC(N)C1 (stereo not drawn),-11.21,–
Cc1ccc(F)cc1S(=O)(=O)N1C[C@H](C2CC2)[C@@H](N)C1,98.86,–
CCC(C)C(=O)Nc1nccs1 (stereo not drawn),-54.41,–
Nc1ccnn1-c1ccccn1,-4.085,–
O=C(COc1ccc2c(c1)CCC2)NCc1ccco1,–,52.59
COc1ccc(CNC(=O)CC2CCNC2)c(OC)c1 (stereo not drawn),-8.79,–

SMILES,Percent Effect (50 µM) [%],Percent Effect (10 µM) [%]
CCOc1ccc(Cl)cc1C(N)=O,-6.805,–
CCNC(=O)CNc1noc(C(C)(C)C)n1,-18.17,–
Cc1oc(-c2ccccc2F)nc1C(=O)N(C)C,-3.464,–
COCC(C)NC(=O)CCn1cnc2sccc2c1=O (stereo not drawn),-6.543,–
O=C(Nc1ccc(-n2nccn2)cc1)N1CCC(O)C1 (stereo not drawn),-2.451,–
Cn1ccc2ccc(NS(=O)(=O)C3CC3)cc2c1=O,65.83,–
O=C(N[C@@H]1CNC[C@H]1CO)C1CCC1,-0.2309,–
O=C(Nc1ccccn1)N1CCCN(C2CC2)CC1,3.024,–
O=C(NCCN1CCCC1)Nc1cccc2cn[nH]c12,-2.677,–
CCCC(=O)NCCCNC(=O)c1ccc(C)nc1,-3.506,–
Cc1nc(C)c(C(=O)N2CCCC3(CCOC3)C2)s1 (stereo not drawn),-1.962,–
CN(C)CC(=O)NC(C)(C(N)=O)c1cccc(Cl)c1 (stereo not drawn),2.258,–
CS(=O)(=O)NCC(=O)NCc1cnn2ccccc12,-11.78,–
COc1ccc(S(=O)(=O)Nc2cnc(N(C)C)nc2)cc1,–,-8.947
CCSCCC(C)N(C)C(=O)c1ccn(C)c(=O)c1 (stereo not drawn),-4.294,–
Cc1[nH]/c(=N\C(=O)c2csc(NC3CC3)n2)sc1C,–,-0.3064
CC(NC(=O)c1ccc(Br)cc1)C(=O)N1CCOCC1 (stereo not drawn),-8.67,–
CCCN(C)C(CO)c1ccc(OC)cc1 (stereo not drawn),-2.385,–
Cc1cccc(OCCCN2CCC(N(C)Cc3noc(C)n3)C2)c1 (stereo not drawn),–,19.53
CCN1CC(C(=O)Nc2ccc(Br)cn2)CC1=O (stereo not drawn),-17.13,–
CCCc1nc(NCCCn2cccn2)c2c(n1)c(C)nn2CC,–,20.81
CNC(C)(C)c1ccc2c(c1)OCO2,-13.39,–
CCC(CNc1ncnc2oc(C)nc12)Cc1ccccc1 (stereo not drawn),–,-4.784

SMILES,Percent Effect (50 µM) [%],Percent Effect (10 µM) [%]
COc1ccccc1C1(CNc2snc(Cl)c2C#N)CCCC1,–,2.513
CCC(C)(NCc1cc(F)ccc1F)C(N)=O (stereo not drawn),-22.31,–
NCC(=O)N1CCCC(CCc2ccc(F)cc2)C1 (stereo not drawn),31.97,–
CCNC(=O)c1cc2ccc(OC)cc2[nH]1,-0.6946,–
O=C(NC1CCCSC1)N[C@H](CO)Cc1ccccc1 (stereo partly drawn),1.879,–
Oc1cc(C2CCCCN2Cc2cccs2)nc(-c2ccncc2)n1 (stereo not drawn),–,-14.06
CC(=O)NCC(=O)N1CCN(c2ccncc2Cl)CC1,-5.39,–
Cc1cnccc1NCCNC(=O)Cc1ccccn1,-14.36,–
O=c1[nH]cccc1-c1nccc(C2(c3ccccc3Cl)CCNCC2)n1,–,22.57
Cc1ccc(-c2cc(C(=O)NCCN3CCOCC3)n[nH]2)s1,–,27.02
c1ccc(C2=NOC3(CCN(Cc4c[nH]c5ccccc45)CC3)C2)cc1,–,73.52
NC(=O)C1(O)CCN(Cc2nc(C3CCCC3)no2)C1 (stereo not drawn),-5.906,–
CC(=O)N(C)C1CCNCC1,-2.944,–
CCN(CC)CCCNCC1CCOC(C)(C)C1 (stereo not drawn),–,1.68
Nc1ncc2c(n1)CN(C1CCCC1)C2=O,–,17.83
O=C(CN1CC(c2nc(C3CC3)no2)C1)N1CCOCC1.O=C(O)C(=O)O,–,76.44
Cc1nn(C)c(C)c1CN(C)C(=O)c1cc(C(F)(F)F)n(C)n1,–,12.73
COc1cccc(NC(=O)CN2CCCNCC2)c1,-7.679,–
CN(C)S(=O)(=O)CCCN1CCC2(CCCNC2=O)C1 (stereo not drawn),25.69,–
Cn1cc(C(=O)NCCc2noc(C3CC3)n2)cn1,-7.141,–
CC(Nc1ccc(C#N)cn1)c1ccc2c(c1)OCO2 (stereo not drawn),3.939,–
NCCN1CCc2c(Cl)cccc2C1=O,17.2,–
Cc1cc(S(=O)(=O)N[C@@H]2CCOC[C@H]2O)n(C)n1,15.92,–

SMILES,Percent Effect (50 µM) [%],Percent Effect (10 µM) [%]
CC(N)CCNS(=O)(=O)c1ccccc1 (stereo not drawn),-13.24,–
CNc1ncc2c(n1)CN(CCc1ccc(C)cc1)C2=O,–,-16.2
OCCNCCNCc1ccc(-c2ccccc2)o1,1.266,–
O=C(NCc1cn2ccccc2n1)c1ccc(=O)oc1,-17.09,–
Cc1cccc(C(=O)N2C[C@@H](OCc3ccncc3)[C@@H]3OCCC[C@@H]32)n1.O=C(O)C(F)(F)F.O=C(O)C(F)(F)F,–,-3.452
CC(C)OCCN1CCN(C(=O)c2cc[nH]n2)CC1,-2.714,–
Cn1ccnc1CN1CCC(c2ccnc(-c3cccc(O)c3)c2)C1 (stereo not drawn),–,55.29
CN(Cc1ccc(F)c(F)c1)C(=O)C1CCOCC1,0.4539,–
COc1ccc(C(=O)N2CCC(Oc3cccc(C)c3)(C(=O)O)CC2)o1,–,-1.229
NCCC1CCN(C(=O)Nc2cc(F)cc(F)c2)CC1,-1.616,–
Cc1n[nH]c(C)c1S(=O)(=O)N1CCC(N)CC1,2.469,–
Clc1ccccc1C1(c2ccnc(CC3CC3)n2)CCNCC1,–,35.91
COc1ccc(C(C)N(C)Cc2c(C(C)(C)C)[nH]c3ncccc23)cc1 (stereo not drawn),–,-0.9197
CCCc1nc2c(c(C)c(C)n2Cc2ccccn2)c(N)c1CC,–,74.72
CCCc1cc(=O)[nH]c(C(C)(N)CC)n1 (stereo not drawn),0.6774,–
C1CC(C2CNC2)CCO1,67.45,–
COc1ccc(Cl)cc1CNCCSc1nnnn1C,-8.775,–
CCOC(=O)C(O)c1cc(Br)c2c(c1)OCO2 (stereo not drawn),60.1,–
